The values below come from PubChem BioAssay.

Experiment [1] relates to Human papillomavirus type 1a protein E7 (residues 44-93). The experiment in a line: HPV1a E7 fragment binders on microarrays, primary screen, biochemical, small-molecule microarray, residues 44-93, 635 nm fluorescence (AID 1108).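 Further: E7 fragment applied at 1 µg/mL in TBST for 1 h at 4 C; score combines spot fluorescence with its signal to noise ratio.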 To be noted: small-molecule microarray binding, fluorescence 635 nm; higher = more signal.
Experiment [2] can be described thus: modulators of HCV replicon luciferase signal, primary screen, HCV replication inhibitor project, Huh7 cells, luciferase reporter (AID 1109).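 Further: huh7 hepatoma cells harbouring a luciferase neomycin HCV replicon reporter; luciferase luminescence as measure of HCV replicon replication; test concentration not given here.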 The following applies: 48 h, higher = more signal.
For experiment [3], the target named is Left-right determination factor 2 (Homo sapiens) (UniProt O00292). The experiment in a line: LEFTY2 binders on small-molecule microarrays, primary screen, biochemical, small-molecule microarray, 635 nm fluorescence scan (AID 1110). The following applies: LEFTY2 binding, higher = more signal.
Experiment [4] deals with Calmodulin-1 (Homo sapiens) (UniProt P0DP23). The experiment in a line: CALM1 binders on microarrays, EGTA buffer, profiling panel, biochemical, small-molecule microarray, Cy5-labelled CALM1 (AID 1111).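 Further: labelled calmodulin applied in Tris saline Tween buffer holding calcium plus EGTA and DTT.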 The following applies: Cy5-CALM1 binding fluorescence, higher = more signal.
Experiment [5] has the same target. The experiment in a line: calcium-bound CALM1 binders on microarrays, profiling panel, artefact control for SMM control-protein annotation, biochemical, small-molecule microarray, Cy5-labelled CALM1, plus calcium (AID 1112).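 Further: score merges spot fluorescence with signal to noise from triplicate slides.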 The following applies: Cy5-CALM1 binding fluorescence, higher = more signal.
The nature of experiment [6]: small-molecule microarray binders of probe aWnt5a, primary screen, biochemical, biotinylated probe, 635/667 nm fluorescence (AID 1113).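 Further: score merges 667 nm fluorescence intensity with signal-to-noise per printed feature.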 The following applies: higher = more signal.
Experiment [7] is described as follows: small-molecule microarray binders of probe aShh, primary screen, biochemical, biotinylated probe, 635/667 nm fluorescence (AID 1114).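 Further: probe is biotin-labelled aShh protein from a stem cell growth factor screen; measures binding of labelled protein to compounds printed on the slide; score merges feature fluorescence at 667 nm with signal-to-noise.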 The following applies: higher = more signal.
Experiment [8] is described as follows: small-molecule microarray binders of probe aNog, primary screen, biochemical, biotinylated probe, 635/667 nm fluorescence (AID 1115).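 Further: probe is biotinylated aNog protein used at 0.15 µg/mL for 1 h at 4 C; z-score combines 667 nm fluorescence of each spot with its signal to noise.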 To be noted: higher = more signal.
For experiment [9], the target named is Torsin-1A-interacting protein 1 (Homo sapiens) (UniProt Q5JTV8). The experiment in a line: LAP1 binders from COS7 cell lysate, primary screen, small-molecule microarray, 635/667 nm fluorescence (AID 1116). The following applies: COS7-hLAP1 lysate binding, 635 nm fluorescence, higher = more signal.
Experiment [10] concerns the target Alpha-bungarotoxin (Bungarus multicinctus) (UniProt P60615). The experiment in a line: alpha-bungarotoxin binders on microarray, profiling panel, artefact control for SMM control protein annotation, biochemical, small-molecule microarray, Alexa647 label, 635/667 nm fluorescence (AID 1117). The following applies: alpha-BTX-A647 binding fluorescence, higher = more signal.

The target of a further experiment is Albumin (Bos taurus) (UniProt P02769). The experiment in a line: bovine serum albumin binders on microarray, profiling panel, artefact control for SMM control protein annotation, biochemical, small-molecule microarray, Alexa647 label, 635/667 nm fluorescence (AID 1118).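 Further: score merges 667 nm emission intensity and signal-to-noise per printed compound spot.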 To be noted: BSA-A647 binding, fluorescence 635 nm, higher = more signal.
The nature of experiment [11]: small-molecule microarray binders of probe aXIP, primary screen, biochemical, NeuroSMM set, 635/667 nm fluorescence (AID 1119).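 Further: probe is the protein aXip251-270 applied at 1 µg/mL to compound-printed slides; binding of probe to printed compounds measured as 667 nm fluorescence plus signal to noise.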 To be noted: higher = more signal, called active from +8 up or from −8 down.
A short description of experiment [12]: small-molecule binders of probe aNOTCH3, primary screen, biochemical, small-molecule microarray, 635/667 nm fluorescence (AID 1120).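 Further: probe is a biotin-tagged antibody raised against NOTCH3 rather than NOTCH3 protein; score merges spot fluorescence near 667 nm with spot signal to noise.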 To be noted: higher = more signal.
Experiment [13] can be described thus: small-molecule binders of probe aNOTCH2, primary screen, biochemical, small-molecule microarray, 635/667 nm fluorescence (AID 1121).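 Further: score merges feature fluorescence read at 667 nm with its signal to noise.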 To be noted: higher = more signal.
Experiment [14] has as its target Carbonic anhydrase 2 (Homo sapiens) (UniProt P00918). The experiment in a line: CAII small-molecule binders, profiling panel, biochemical, small-molecule microarray, Alexa647-labelled CAII (AID 1122). The following applies: CAII-A647 binding fluorescence, higher = more signal.
Experiment [15] in a line: COS7 lysate on small-molecule microarray, probe aHis, 635 nm (AID 1123).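 Further: z-score combines 667nm fluorescence intensity with signal-to-noise per printed compound spot.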 To be noted: COS7 cell lysate, fluorescence, higher = more signal.
The nature of experiment [16]: compound binding in COS7 lysate, probe aLAP1, primary screen, cell lysate, small-molecule microarray (AID 1124).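 Further: lysate comes from COS7 cells expressing LAP1 and is applied at 0.3 µg/mL; score merges spot fluorescence near 667 nm with signal-to-noise over triplicate slides.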 The following applies: probe aLAP1, fluorescence, higher = more signal.
In the next experiment the test system is Sam68 (KHDRBS1). The experiment in a line: Sam68 small-molecule binders, primary screen, biochemical, small-molecule microarray, 635 nm fluorescence (AID 1125).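 Further: score merges 667 nm channel intensity with signal to noise over triplicate slides.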 To be noted: small-molecule microarray binding, higher = more signal.
Experiment [17] deals with Chordin-like protein 2 (CHRDL2). The experiment in a line: CHRDL2 small-molecule binders, primary screen, biochemical, small-molecule microarray, 635 nm fluorescence (AID 1126).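 Further: printed compound slides probed with Chrdl2 protein at 4 µg/mL for 1 h at 4 C; score merges 667 nm emission intensity with signal to noise over three replicate slides.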 To be noted: small-molecule microarray binding, fluorescence 635 nm; higher = more signal.
In experiment [18] the target is Concanavalin-A (Canavalia ensiformis) (UniProt P02866). The experiment in a line: ConA small-molecule binders, primary screen, artefact control for SMM control protein annotation, biochemical, small-molecule microarray, Alexa647 label, 635 nm (AID 1127).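 Further: z combines 667 nm emission intensity with signal-to-noise across three replicate slides.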 To be noted: ConA-A647 binding fluorescence, higher = more signal.

Each structure is given as a SMILES string. Activity calls are given as the source filed them.

Sequence of Left-right determination factor 2 (Homo sapiens) (O00292 whole entry, looked up): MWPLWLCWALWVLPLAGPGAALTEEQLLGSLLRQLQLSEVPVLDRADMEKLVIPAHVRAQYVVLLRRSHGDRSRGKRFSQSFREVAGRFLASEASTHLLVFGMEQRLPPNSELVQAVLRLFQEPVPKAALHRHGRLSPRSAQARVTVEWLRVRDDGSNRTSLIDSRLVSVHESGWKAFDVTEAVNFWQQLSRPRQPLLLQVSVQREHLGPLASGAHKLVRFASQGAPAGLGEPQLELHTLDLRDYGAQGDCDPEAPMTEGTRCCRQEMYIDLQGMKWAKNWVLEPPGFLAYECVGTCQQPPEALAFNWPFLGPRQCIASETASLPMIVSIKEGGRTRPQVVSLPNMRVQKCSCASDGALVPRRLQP
Sequence of Concanavalin-A (Canavalia ensiformis) (P02866 whole entry, looked up): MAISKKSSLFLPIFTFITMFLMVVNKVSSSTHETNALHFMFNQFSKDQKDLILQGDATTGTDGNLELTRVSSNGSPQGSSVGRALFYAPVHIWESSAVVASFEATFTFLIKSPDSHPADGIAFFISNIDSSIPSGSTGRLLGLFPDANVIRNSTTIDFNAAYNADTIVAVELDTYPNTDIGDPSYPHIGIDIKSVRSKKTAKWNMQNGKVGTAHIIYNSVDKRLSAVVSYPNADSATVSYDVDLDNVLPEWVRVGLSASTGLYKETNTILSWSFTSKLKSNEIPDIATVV
Sequence of Torsin-1A-interacting protein 1 (Homo sapiens) (Q5JTV8 whole entry, looked up): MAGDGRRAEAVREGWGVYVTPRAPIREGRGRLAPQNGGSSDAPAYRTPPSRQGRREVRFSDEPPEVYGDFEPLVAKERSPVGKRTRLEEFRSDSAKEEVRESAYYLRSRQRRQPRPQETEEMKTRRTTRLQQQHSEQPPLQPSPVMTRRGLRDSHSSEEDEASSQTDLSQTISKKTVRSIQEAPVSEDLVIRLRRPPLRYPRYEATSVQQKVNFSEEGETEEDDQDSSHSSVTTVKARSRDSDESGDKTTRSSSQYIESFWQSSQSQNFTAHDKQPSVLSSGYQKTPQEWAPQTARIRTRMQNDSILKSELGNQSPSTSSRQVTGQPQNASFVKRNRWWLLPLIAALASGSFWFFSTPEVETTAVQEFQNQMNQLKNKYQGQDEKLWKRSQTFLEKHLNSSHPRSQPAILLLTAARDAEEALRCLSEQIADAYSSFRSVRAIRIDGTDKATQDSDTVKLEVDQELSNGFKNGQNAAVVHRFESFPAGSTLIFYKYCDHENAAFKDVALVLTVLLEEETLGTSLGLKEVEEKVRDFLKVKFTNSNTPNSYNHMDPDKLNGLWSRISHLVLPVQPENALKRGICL
Sequence of Alpha-bungarotoxin (Bungarus multicinctus) (P60615 whole entry, looked up): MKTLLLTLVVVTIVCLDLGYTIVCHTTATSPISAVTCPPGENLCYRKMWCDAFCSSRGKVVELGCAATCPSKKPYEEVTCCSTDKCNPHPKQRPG
Sequence of Albumin (Bos taurus) (P02769 whole entry, looked up): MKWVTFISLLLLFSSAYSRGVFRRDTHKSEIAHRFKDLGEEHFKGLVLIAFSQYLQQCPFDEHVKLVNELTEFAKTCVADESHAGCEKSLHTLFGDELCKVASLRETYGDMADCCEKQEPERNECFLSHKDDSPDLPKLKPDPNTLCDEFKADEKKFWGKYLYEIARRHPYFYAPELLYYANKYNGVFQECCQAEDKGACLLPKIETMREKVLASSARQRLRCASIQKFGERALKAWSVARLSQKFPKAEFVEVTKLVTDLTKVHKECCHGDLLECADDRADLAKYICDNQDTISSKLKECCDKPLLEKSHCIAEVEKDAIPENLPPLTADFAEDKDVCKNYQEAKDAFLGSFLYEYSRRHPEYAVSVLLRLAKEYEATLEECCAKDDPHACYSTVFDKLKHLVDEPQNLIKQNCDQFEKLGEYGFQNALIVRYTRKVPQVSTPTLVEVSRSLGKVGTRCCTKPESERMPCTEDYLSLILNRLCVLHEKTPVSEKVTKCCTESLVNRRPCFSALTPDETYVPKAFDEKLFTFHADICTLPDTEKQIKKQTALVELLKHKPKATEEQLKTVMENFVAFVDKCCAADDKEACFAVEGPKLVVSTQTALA

On to `O=C1O[C@H](c2ccccc2)[C@H](c2ccccc2)N2[C@H]1[C@@H](C(=O)N1CCCCCCC1)[C@]1(C(=O)Nc3ccccc31)[C@H]2c1ccc(O)cc1`, for which the composite z-score was 1.52 in [1]; 1.86 in experiment [3]; 3.09 in [4]; 1.64 in experiment [5]; 1.63 in experiment [6]; 3.71 in [7]. Further, the composite z-score was determined as 3.66 in experiment [8]; 5.68 in experiment [9]; 3.36 in experiment [10]; 0.052 in the experiment with Albumin (Bos taurus); 2.34 in experiment [12]; 1.24 in experiment [13]. In addition, the composite z-score in [14] was found to be 0.764; in experiment [15], 4.65; in [16], 1.65; with Sam68 (KHDRBS1) it was 1.31; in experiment [17], 1.71; in [18] it was 1.17. Further, the z-score in experiment [2] was -1.09. Moreover, the composite Z-score in experiment [11] was 8.41 (active).

Turning to `C=CCNC(=O)[C@@H]1[C@H]2C(=O)O[C@H](c3ccccc3)[C@H](c3ccccc3)N2[C@H](c2ccc(O)cc2)[C@@]12C(=O)Nc1ccc(C#CCCO)cc12`, the composite z-score in experiment [1] is -0.379; in experiment [3] it was -0.144; in [4], -0.0464; in [5] it was 0.0653; in experiment [6], -0.0792; in [7], -0.484. Besides, the composite z-score was -0.372 in [8]; -0.275 in experiment [9]; -0.04 in experiment [10]; 0.803 in the experiment with Albumin (Bos taurus); -0.186 in [12]; -0.149 in [13]. Moreover, the composite z-score was 0.761 in experiment [14]; 1.55 in experiment [15]; 0.71 in experiment [16]; 0.277 in the experiment on Sam68 (KHDRBS1); -1.31 in [17]; 0.0196 in [18]. In experiment [2], this molecule had a z-score of -0.439. In experiment [11], the composite Z-score was -0.588 (inactive).

On to `Cc1ccccc1C(O)C1C=CC2C(=O)N(Cc3ccccc3)C(=O)C2N1n1cnnc1` (stereo not given), for which the composite z-score is 1.29 in [1]; -0.305 in [3]; 0.0712 in experiment [4]; -0.535 in experiment [5]; 0.0388 in experiment [6]; 0.108 in experiment [7]. The composite z-score in experiment [8] was 0.2; in experiment [9], 0.542; in experiment [10] it was 0.611; in the experiment with Albumin (Bos taurus), 0.756; in [12], 0.159; in experiment [13], -0.137. The composite z-score in experiment [14] is 0.71; in experiment [15], 0.774; in experiment [16] it was -0.0065; in the experiment with Sam68 (KHDRBS1) it was 1.01; in experiment [17] it was -0.317; in [18] it was 0.71. The z-score in experiment [2] is -0.364. Moreover, in experiment [11], the composite Z-score is 0.358 (inactive).

As to `O=C1c2ccccc2[C@](Cc2ccccc2I)(C(=O)NC2CC2)[C@H](c2ccc(CO)cc2)N1Cc1ccccc1Cl`, the composite z-score in [1] was 1.06; in experiment [3], -0.112; in [4], 0.638; in experiment [5], 0.61; in experiment [6], -0.0701; in experiment [7], 0.755. Moreover, the composite z-score was 0.139 in experiment [8]; 0.747 in experiment [9]; 0.09 in [10]; 0.0646 with Albumin (Bos taurus); 0.265 in [12]; 0.0563 in [13]. For the same molecule, the composite z-score in experiment [14] is 0.574; in [15], 1.93; in [16] it was 0.696; with Sam68 (KHDRBS1) it was 1.31; in experiment [17], 0.0424; in experiment [18], 0.997. In experiment [2], this molecule came in with a z-score of -1.4. The composite Z-score in experiment [11] was -0.057 (inactive).

Regarding `COc1ccc(C#Cc2ccc3c(c2)[C@]2(C(=O)N3)[C@H](c3ccc(OCCO)cc3)N3[C@H](c4ccccc4)[C@H](c4ccccc4)OC(=O)[C@H]3[C@@H]2C(=O)N2CCN(c3ncccn3)CC2)cc1`, the composite z-score in [1] is 1.25; in [3], 0.201; in [4], 1.91; in [5], 0.722; in [6] it was -0.252; in [7] it was -0.262. Moreover, the composite z-score in [8] was -0.474; in experiment [9] it was 0.45; in experiment [10], 0.235; with Albumin (Bos taurus), 0.716; in experiment [12], -0.156; in [13], -0.157. Besides, the composite z-score in experiment [14] was 0.39; in experiment [15], 0.873; in [16], 0.324; in the experiment with Sam68 (KHDRBS1), 0.514; in [17], -0.233; in experiment [18] it was 1.04. Besides, the z-score in experiment [2] is -1.18. Further, the composite Z-score in experiment [11] was -0.912 (inactive).
